High-throughput results as filed in PubChem.
An excerpt weighted towards active compounds, which were near 19% of everything screened.
IL-1B inflam inh: qHTS for Inhibitors of Inflammasome Signaling: IL-1-beta AlphaLISA Primary Screen; THP-1 LPS/ATP IL-1B secretion, AlphaLISA, 16 h; hits give low values; activity change, % at 57.5 µM; AID 743279, 2014; actives 4.7% (n = 360,000); in the data active means activity change below about -50%; inconclusive means mostly about -30% to -49%
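Secreted IL-1B measured by AlphaLISA bead assay after 16 h compound exposure of THP-1 cells; compounds (final up to 57.5 uM) added 1 h before LPS (250 ng/mL) and ATP (1.25 mM) stimulation; lower signal means less secretion.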
HT1080-NT tox: qHTS for induction of synthetic lethality in tumor cells producing 2HG: qHTS for the HT-1080-NT fibrosarcoma cell line. HT-1080-NT fibrosarcoma viability, CellTiter-Glo ATP luminescence, 48 h. Potency, µM (doses to about 46.1 µM), for inactives: top-dose activity, negative = less viability, hits mostly cytotoxic. actives 1.6% (n = 360,000);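 further: NT is the 2HG producing partner of a matched IDH1 knockdown line; potency means the concentration at half of the fitted maximal effect; 0% = DMSO-treated cells and -100% = media-only wells without cells; nearly all actives have a fitted effect of over 55% in size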
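Viability of the 2HG-overproducing fibrosarcoma line after 48 hours of compound exposure at 37 degrees C was determined by luminescence with CellTiter-Glo, and concentration-effect curves were then fitted and categorized.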
TDP1 cell CPT: qHTS for Inhibitors of human tyrosyl-DNA phosphodiesterase 1 (TDP1): qHTS in cells in presence of CPT; Potency, µM (doses to about 46.2 µM), inactives show at the highest dose activity change, negative = growth inhibition, actives largely listed as inhibitors; chicken DT40 Tdp1-/-;hTDP1 cells + 20 nM CPT, ATP luminescence, 48 h; actives 12% (n = 420,000); further: potency means the concentration at half of the fitted maximal effect; nearly all actives have a fitted effect of over 55% in size
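Chicken DT40 Tdp1-/- cells complemented with human TDP1, 400 cells/well, exposed to compounds plus 20 nM camptothecin for at least 48 h at 37 C; viability read as ATP content by CellTiter-Glo luminescence.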
uPA generation: qHTS for Inhibitors of Cell Surface uPA Generation. Potency, µM (top dose mostly 38.3 µM), inactives show at the highest dose activity change, negative = inhibition, hits mostly inhibitors. cell surface uPA generation assay, qHTS. actives 0.31% (n = 330,000); active means well fitted inhibition curve with a large enough effect; inconclusive means small, poorly fitted or top-dose-only effect; inactive means no such curve, though single readings can be large or run the other way; tested in mouse RAW 264.7 cells; further: potency means the concentration at half of the fitted maximal effect; nearly all actives have a fitted effect of over 55% in size
HT1080 IDH1KD tx: qHTS for induction of synthetic lethality in tumor cells producing 2HG: qHTS for the HT-1080-IDH1KD cell line. AID 686971, 2013. HT-1080 IDH1 knockdown viability, ATP luminescence, 48 h. Potency, µM (top dose mostly 46.1 µM), inactives show at the top dose activity, negative = toxicity, actives largely listed as cytotoxic. actives 2% (n = 360,000);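 further: potency means the concentration at half of the fitted maximal effect; 0% = DMSO wells and -100% = cell-free medium wells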
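Knockdown cells (IDH1KD HT-1080) received compounds 2 h after plating at 750 cells/well and were kept 48 h at 37 °C in 5% FBS RPMI. A CellTiter-Glo luminescence read gave % activity for curve fitting.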
TDP1 cell noCPT: qHTS for Inhibitors of human tyrosyl-DNA phosphodiesterase 1 (TDP1): qHTS in cells in absence of CPT | actives 15% (n = 420,000) | Potency, µM (titrated, usually from 46.2 µM), for inactives: top-dose activity change, negative = growth inhibition, usual class: inhibitors | DT40 Tdp1-/- hTDP1 cells, no CPT, ATP luminescence, 48 h; further: potency means the concentration at half of the fitted maximal effect; nearly all actives have a fitted effect of over 55% in size
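Growth of hTDP1-complemented DT40 Tdp1-knockout cells is measured by ATP luminescence after at least 48 hr compound exposure at 37 °C, with DMSO substituting for the 20 nM CPT used in the parallel screen.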
Numbers without * were called inactive; ? = inconclusive; . = not tested or not shown; [ ] = remark or other dose. Unless noted, the call rests on the fitted dose curve; in most records, active means well fitted curve in the direction sought with a large enough effect; inconclusive means small, poorly fitted or top-dose-only effect, or another doubt; inactive means no such curve, though single readings can be large; an effect the other way counts as inactive or inconclusive. Unless noted, on the % scale 0 is the no-effect control and ±100 the full control effect.

SMILES	IL-1B inflam inh	HT1080-NT tox	TDP1 cell CPT	uPA generation	HT1080 IDH1KD tx	TDP1 cell noCPT
O=C(Nc1cccc(-n2cccn2)c1)C1CCCN(Cc2ccccc2F)C1 (stereo not drawn)	-11	1%	21µM*	-15%	7%	?
CC(C)C(=O)Nc1ncc(C(F)(F)F)cc1Cl	41	-10%	-9%	-2%	-10%	-4%
CC(C)CCNC(=O)C(CC(C)C)N(Cc1ccc2c(c1)OCO2)C(=O)c1snc(C(N)=O)c1N (stereo not drawn)	-57*	-8%	-20%	-11%	-16%	?
Cc1cc2nc(-c3nnnn3Cc3ccccc3)c(=O)[nH]c2cc1C	-15	-14%	?	.	?	16µM*
Cn1c(CNC(=O)c2ccco2)nnc1SCC(=O)N1CCN(c2ccccc2F)CC1	17	0%	18%	1%	14%	-8%
Cc1ccccc1OCCn1cnc2cc([N+](=O)[O-])ccc2c1=O	0	-16%	18µM*	0%	-20%	21µM*
CCOC(=O)C1CCN(C(=O)COc2ccc(Cl)cc2C)CC1	-5	-4%	-27%	-5%	-6%	?
COc1ccc(N2CCc3c(C)nc4c(OC)cc(OC)cc4c32)c(OC)c1	-58*	?	6.5µM*	-12%	?	5.2µM*
COc1ccc(C(=O)CSc2nc(SC)ns2)cc1OC	0	-2%	-16%	-9%	3%	?
CC(C)(C)c1cnnn1-c1ccc(/C=N/Nc2ccc([N+](=O)[O-])cc2)cc1	-14	-9%	18µM*	-29%	-17%	13µM*
Oc1ccc2c(c1)c1c3n2CCNC3CCC1 (stereo not drawn)	4	4%	8%	2%	11%	-16%
Cc1ccc(C2CC(=O)Nc3cc4c(cc32)OCCO4)cc1Br (stereo not drawn)	.	.	18µM*	.	.	16µM*
Cc1cccc(N2C(=O)C3CCCN3C2=S)c1 (stereo not drawn)	5	2%	-19%	4%	-3%	30%
O=C(CSc1nc2ccccc2nc1SCC(=O)N1CCOCC1)N1CCOCC1	-10	-1%	-4%	2%	0%	-17%
C=CCn1c(SCc2ccc(C#N)cc2)nnc1-c1ccc(C)cc1	-18	6%	?	.	12%	16µM*
COc1ccccc1CN1CCCC2(CCN(C(=O)c3cccn3C)CC2)C1	.	.	3%	.	.	-14%
COc1cccc(/C=C/C(=O)NNC(=O)c2ccncc2)c1OC	-16	-4%	2%	-24%	-1%	-4%
CC(=O)c1ccc(N2CCN(C(=O)c3ccc4c(c3)OCO4)CC2)cc1	0	-8%	?	-12%	6%	?
C=C(C)C1(O)OC(=O)C=C1OC (stereo not drawn)	-76*	-13%	5.2µM*	?	-11%	16µM*
Cc1nc2c(ccc3c2ccc2nc(C)sc23)s1	-19	16%	12%	2%	5%[9.24 µM]	2%
CC(=O)Nc1ccc(S(=O)(=O)N(Cc2cccnc2)Cc2cc3ccc(C)cc3[nH]c2=O)cc1	-10	-4%	?	-2%	0%	15µM*
O=C(Nc1ccc(CN2CCOCC2)cc1)c1ccc(-c2cc(Cl)ccc2Cl)o1	-64*	?	?	-11%	?	23µM*
O=C(C1CCC1)N1CCN(S(=O)(=O)c2ccc(F)cc2)CC1	4	0%	-27%	7%	3%	-25%
